Assay outcomes deposited in PubChem by National Center for Advancing Translational Sciences (NCATS).
Compounds with a hit are over-represented: about 2.7% of the library has one in this group of screens.
RXFP1 agonist = qHTS Assay for Agonists of the Relaxin Receptor RXFP1 | HEK293T-RXFP1 cAMP TR-FRET, 30 min; response scale: percent of porcine relaxin response, buffer zero | Relaxin receptor 1 (Homo sapiens), Q9HBX9 | hit rate 0.3% among 370,000 | Potency, µM (highest dose often 57.5 µM), hits mostly activators | AID 2676, 2010; active = well fitted activation curve with a large enough effect; inconclusive = small, poorly fitted or top-dose-only effect; note: nearly all actives have a fitted effect of over 60% in size
Target sequence (Q9HBX9 whole entry, looked up): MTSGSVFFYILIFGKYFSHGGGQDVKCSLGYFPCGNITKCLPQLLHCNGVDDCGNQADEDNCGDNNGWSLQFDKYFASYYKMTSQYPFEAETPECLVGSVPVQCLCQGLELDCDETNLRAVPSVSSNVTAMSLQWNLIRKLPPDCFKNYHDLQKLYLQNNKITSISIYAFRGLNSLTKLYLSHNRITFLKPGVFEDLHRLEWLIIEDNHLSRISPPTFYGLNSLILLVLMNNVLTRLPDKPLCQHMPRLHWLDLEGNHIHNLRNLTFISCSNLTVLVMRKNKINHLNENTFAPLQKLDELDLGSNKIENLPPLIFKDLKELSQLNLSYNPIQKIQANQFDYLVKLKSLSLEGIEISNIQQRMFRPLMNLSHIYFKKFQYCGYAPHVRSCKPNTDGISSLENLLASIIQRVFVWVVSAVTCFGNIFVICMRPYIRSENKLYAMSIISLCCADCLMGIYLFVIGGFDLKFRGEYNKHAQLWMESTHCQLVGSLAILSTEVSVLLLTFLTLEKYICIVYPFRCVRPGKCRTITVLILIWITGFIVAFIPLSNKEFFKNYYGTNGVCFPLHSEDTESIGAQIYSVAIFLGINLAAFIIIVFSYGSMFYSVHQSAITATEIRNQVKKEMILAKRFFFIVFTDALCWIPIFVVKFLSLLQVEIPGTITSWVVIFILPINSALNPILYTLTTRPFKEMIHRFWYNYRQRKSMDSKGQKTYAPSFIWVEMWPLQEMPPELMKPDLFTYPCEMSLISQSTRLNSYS
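cAMP rise read by TR-FRET after 30 min, 37C compound exposure (up to 58 uM) in RXFP1-transfected HEK293 cells with Ro 20174 present. EC50 from Hill-equation fits, with 29 nM porcine relaxin as 100% and buffer as basal.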
gsp antag = qHTS for Antagonists of gsp, the Etiologic Mutation Responsible for Fibrous Dysplasia/McCune-Albright Syndrome: qHTS; gsp-mutant cells, cAMP HTRF, 30 min; Potency, µM (titrated, usually from 76.9 µM), most hits filed as inhibitors; hit rate 0.4% among 340,000; calls by dose curve; cell line not stated here;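 note: intracellular cAMP measured with PDE inhibitor Ro 20-1724 present during compound exposure; nearly all actives have a fitted effect of over 65% in size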
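HTRF cAMP measurement after 30 min RT detection following 30 min, 37C compound treatment alongside […] (added as 300 uM solution) in G418-selected cells seeded at 2000/well and grown 16–24 h.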
gsp ag = qHTS for Agonist of gsp, the Etiologic Mutation Responsible for Fibrous Dysplasia/McCune-Albright Syndrome: qHTS | gsp mutant cells, cAMP HTRF, 30 min | Potency, µM (top dose mostly 76.9 µM), most hits filed as activators | hit rate 0.13% among 340,000; active = well fitted activation curve with a large enough effect; inconclusive = small, poorly fitted or top-dose-only effect, or another doubt; inactive = no such curve, though single readings can be large or run the other way; cell line not stated here;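 note: phosphodiesterase inhibitor Ro 20-1724 added with compounds to block cAMP breakdown; nearly all actives have a fitted effect of over 60% in size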
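Cells stably selected in G418 were plated at 2000/well, grown 16-24 hr, then given compounds in DMSO with the PDE inhibitor […] (300 uM solution added) for 30 min at 37C; cAMP was read by HTRF.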
ClpP mod = qHTS Assay for Activators of ClpP; ATP-dependent Clp protease proteolytic subunit (Bacillus subtilis (strain 168)), P80244; purified B. subtilis ClpP, FRET peptide cleavage, 20 min; Potency, µM (doses to about 57.5 µM); hit rate 1.9% among 340,000; AID 651965, 2013; active = well fitted falling curve with a large enough effect; inconclusive = small, poorly fitted or top-dose-only effect; inactive = no such curve, though single readings can be large or run the other way; note: the source files actives as falling curves though it sought activators and does not explain the sign; nearly all actives have a fitted effect of over 65% in size
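ClpP 10 microg/mL final, pH 8 Tris/KCl buffer with BSA, glycerol, Tween-20; compound pinned in; FRET-FV substrate; RT 20 min; Ex320/Em430; ΔFRET vs ADEP 5.8 microM, DMSO, no enzyme.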
pAkt inh = HTS Assay for Inhibitors of Akt Phophorylation: Primary Screen; Neuro2A IGF-stimulated pAkt S473 HTRF, 20 min; active compounds read low; activity change, % for hits at 50 µM; hit rate 0.32% among 360,000; AID 651550, 2012; in the data active = activity change below about -80%; inconclusive = mostly about -51% to -80%
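Neuro2A cells (4,500/well, DMEM with 0.5% FBS) were treated with compound at a single 50 µM final concentration, stimulated with 6 nM IGF for 20 min at 37 °C, and lysed. Phospho-Akt Ser473 was read by HTRF as 665/615 ratio ×10^4.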
RXFP1 antagonist = qHTS Assay for Antagonists of the Relaxin Receptor RXFP1 | hit rate 0.59% among 350,000 | HEK293-RXFP1, relaxin-stimulated cAMP HTRF, 30 min; active compounds read low | activity change, negative = inhibition, % at 57.5 µM | Relaxin receptor 1 (Homo sapiens), Q9HBX9;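 active = activity change of -60% or lower, but not beyond a set lower limit; inconclusive = change between -60% and -40%, or beyond the set limit; inactive = change above -40%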
Of the large screens only hits and unclear results are named; the others gave an inactive call; ! = not active in a repeat.

CCOC(=O)N1CCN(C(=O)C2CCN(C(=O)c3ccccc3C)CC2)CC1	RXFP1 antagonist -102 (no result: RXFP1 agonist, ClpP mod)
CC1=CN(S(=O)(=O)c2ccc(C)cc2)C[C@@H]2[C@H]3CC[C@H](C3)[C@H]12	none (no result: RXFP1 agonist, gsp ag, RXFP1 antagonist)
COC1=C2C[C@H](C)C[C@H](OC)[C@@H](O)[C@@H](C)C=C(C)[C@H](OC(N)=O)[C@@H](OC)C=CC=C(C)C(=O)NC(=CC1=O)C2=O	none (no result: RXFP1 agonist, gsp antag, gsp ag, pAkt inh, RXFP1 antagonist)
Cc1cc(C)c(NC(=O)CN(C)S(=O)(=O)c2ccc3c(c2)n(C)c(=O)c(=O)n3C)c(C)c1	gsp ag inconclusive
CCOc1ccc2oc(-c3ccccc3)c(C(=O)N3CCN(CCO)CC3)c2c1	ClpP mod 14µM
Cc1ccc(S(=O)(=O)/N=C(/Nc2ccc(F)cc2F)c2ccccc2)cc1	RXFP1 antagonist -65
Cc1cc(NC(=O)CCC(=O)N(c2cccc(F)c2)C(C(=O)NC2CCCC2)c2ccc(C)o2)no1 (stereo not given)	ClpP mod 28.2µM
COc1ccc(CN2CCC2(C)C(=O)NCc2ccc3c(c2)OCO3)c2ccccc12 (stereo not given)	none (no result: RXFP1 agonist, gsp antag, gsp ag, RXFP1 antagonist)
O=C1c2oc3ccccc3c(=O)c2C(c2ccccc2F)N1Cc1ccc2c(c1)OCO2 (stereo not given)	none (no result: gsp antag, gsp ag, pAkt inh)
Cc1ccc(S(=O)(=O)N2C[C@H]3C(=O)C[C@@H](c4ccc(Cl)cc4)N(S(=O)(=O)c4ccc(C)cc4)[C@H]3C[C@H]2c2ccc(Cl)cc2)cc1	none (no result: RXFP1 agonist, gsp antag, gsp ag, RXFP1 antagonist)
COc1cccc(N2CCN(C(=O)CCCCCNc3nc(=S)[nH]c4ccccc34)CC2)c1	gsp antag inconclusive, RXFP1 antagonist -90 (no result: ClpP mod)
OCCCc1cn(Cc2ccccc2)c2ccccc12	ClpP mod 17.8µM
O=C(Nc1cccc(C(F)(F)F)c1)C1=CC=CN2CCS(=O)(=O)N=C12	none
c1ccc2c(-c3nc(-c4ccncc4)no3)cccc2c1	ClpP mod 32µM
COC(=O)C1=C(C)N(C)C(C)=C(C(=O)OC)C1c1ccc(Cl)cc1	none
COc1ccc(/C=c2\s/c(=C/C(=O)c3ccc(C)cc3)[nH]c2=O)c(OC)c1	none
CCOC(=O)c1ccc(O)c(O)c1	none (no result: RXFP1 agonist, gsp antag, gsp ag, ClpP mod, pAkt inh)
O=C1C[C@H]2C=CCc3cccc(c32)CN1Cc1cccc(F)c1	none (no result: RXFP1 agonist, gsp antag, gsp ag, pAkt inh, RXFP1 antagonist)
CN(Cc1ccco1)S(=O)(=O)c1nnc(NC(=O)c2ccccc2Cl)s1	RXFP1 agonist 11µM!, gsp antag inconclusive, gsp ag inconclusive
CCOc1cc(C(=O)NCC(=O)N2CCC3(CC2)NCCc2[nH]cnc23)cc(OCC)c1OCC	RXFP1 antagonist -119
CC(=O)c1cccc(-c2ccnc3c2CC(C(=O)Nc2ccccc2)O3)c1 (stereo not given)	none (no result: RXFP1 agonist, gsp antag, gsp ag, RXFP1 antagonist)
COC(=O)c1cc(-c2ccccc2)c2c(=O)n(C)c(=O)n(C)c2n1	none (no result: gsp antag, gsp ag, ClpP mod, pAkt inh, RXFP1 antagonist)
Cc1cc(NC(=O)CSc2ncccn2)no1	none
COc1cccc(N2CC(NC(=O)C3CCCCC3)CC2=O)c1 (stereo not given)	none (no result: gsp antag, gsp ag, pAkt inh)
Cc1nc(-c2ccccc2)c(-c2ccccc2)[nH]1	ClpP mod 25µM
CC(=O)c1cc2c(cc1NC(=O)C1CC=CCC1C(=O)O)OCO2 (stereo not given)	gsp ag inconclusive
O=C(NCCCN1CCCC1=O)C(=O)NCC1OCCN1S(=O)(=O)c1cc(F)ccc1F (stereo not given)	none (no result: RXFP1 agonist, gsp antag)
O=C(Nc1ccc(Nc2ccccc2)cc1)c1ccc(Br)o1	gsp antag inconclusive, RXFP1 antagonist -68
O=CN1CCN(C(=O)Cc2ccc([N+](=O)[O-])cc2)CC1	gsp ag inconclusive, ClpP mod 25µM
O=C(NCc1ccc(Cl)cc1)C1CCCN(c2nc3ccccc3n3cccc23)C1 (stereo not given)	RXFP1 antagonist -64.2 (no result: gsp antag, gsp ag, pAkt inh)
Cc1nnc(SCCN2CCOCC2)c2nn(-c3ccccc3F)c(C)c12	RXFP1 agonist inconclusive, gsp ag inconclusive, ClpP mod 14.1µM (no result: RXFP1 antagonist)
COc1ccc([N+](=O)[O-])cc1NC(=O)C(C)Sc1nc(C)c(C)c(C)n1 (stereo not given)	ClpP mod 28µM
CC(C)c1ccc(C2NC(=O)NC3=C2CCc2ccccc23)cc1 (stereo not given)	ClpP mod 28µM
O=C(Nc1ccc(F)cc1)c1oc2ccccc2c1NC(=O)C1CC1	none
O=C(NN1CC(C(=O)OCc2ccc(Br)cc2)CC1=O)c1ccccc1 (stereo not given)	none
CCc1sc(C(C2C(=O)CC(C)(C)CC2=O)C2C(=O)CC(C)(C)CC2=O)cc1[N+](=O)[O-]	gsp antag inconclusive, RXFP1 antagonist -98.4 (no result: ClpP mod)
